# Screens (PubChem)
# KAT2A inh: qHTS Assay for Inhibitors of GCN5L2; Histone acetyltransferase KAT2A (Homo sapiens), Q92830; GCN5L2 HAT assay, ThioGlo1 CoA-SH fluorescence; Potency, µM (doses to about 58.9 µM), without a hit: at the top dose activity change, negative = inhibition, most hits filed as inhibitors; 390,000 compounds, 0.21% hits; AID 504327, 2011
# Target sequence (Q92830 whole entry, looked up): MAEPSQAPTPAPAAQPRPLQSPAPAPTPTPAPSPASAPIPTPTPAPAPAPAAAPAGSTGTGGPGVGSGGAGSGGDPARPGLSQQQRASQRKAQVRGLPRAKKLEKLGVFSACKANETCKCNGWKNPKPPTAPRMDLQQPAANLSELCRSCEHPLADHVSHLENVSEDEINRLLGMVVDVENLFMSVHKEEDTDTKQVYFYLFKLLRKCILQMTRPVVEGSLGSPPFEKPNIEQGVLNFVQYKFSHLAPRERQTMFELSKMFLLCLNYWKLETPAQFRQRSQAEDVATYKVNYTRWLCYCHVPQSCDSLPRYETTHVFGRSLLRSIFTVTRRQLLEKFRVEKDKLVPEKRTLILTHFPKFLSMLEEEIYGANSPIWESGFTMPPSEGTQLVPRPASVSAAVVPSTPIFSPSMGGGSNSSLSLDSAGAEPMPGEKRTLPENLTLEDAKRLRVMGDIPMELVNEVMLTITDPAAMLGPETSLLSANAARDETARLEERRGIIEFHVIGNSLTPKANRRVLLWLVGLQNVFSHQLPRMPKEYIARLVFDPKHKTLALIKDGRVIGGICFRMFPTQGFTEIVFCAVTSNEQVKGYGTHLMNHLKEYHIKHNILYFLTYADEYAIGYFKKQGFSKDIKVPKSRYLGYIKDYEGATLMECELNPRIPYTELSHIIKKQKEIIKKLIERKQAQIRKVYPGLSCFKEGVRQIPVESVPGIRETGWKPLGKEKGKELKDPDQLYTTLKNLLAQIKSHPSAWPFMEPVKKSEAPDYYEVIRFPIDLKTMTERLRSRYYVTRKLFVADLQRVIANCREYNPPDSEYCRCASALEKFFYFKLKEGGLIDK
#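 GCN5L2 (20 nM) in 50mM HEPES pH 7.5, 0.1mM EDTA, 0.01% Tween-20 preincubated 15 min with compounds at room temperature. Reaction started with H3(1-25) 75uM, acetyl-CoA 70uM, ThioGlo1 50uM; CoA-thiol fluorescence (Ex340/Em540) read at 0 and 20 min.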
# Sfp PPTase inh: qHTS Assay for Inhibitors of Bacillus subtilis Sfp phosphopantetheinyl transferase (PPTase); Potency, µM, without a hit: largest response in the series, negative = inhibition, hits mostly inhibitors; 310,000 compounds, 3.5% hits; Biochemical Sfp PPTase activity, qHTS; 4'-phosphopantetheinyl transferase ffp (Bacillus subtilis), Q9F4F7;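 also: the enzyme is Sfp with the accession as filed and its product quenches rhodamine fluorescence; 0% = enzyme reaction without inhibitor and -100% = no enzyme wells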
#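 With Hepes-Na pH 7.6 buffer containing 10 mM MgCl2, Sfp (15 nM) modified BHQ-2-YbbR (12.5 uM) using rhodamine-CoA (5 uM). Two reads 30 minutes apart at 525/598 nm yielded each well's rate.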
# rTrxR1 inhibitor: qHTS Assay for Inhibitors of Mammalian Selenoprotein Thioredoxin Reductase 1 (TrxR1): qHTS; 390,000 compounds, 1% hits; Potency, µM (titrated, usually from 114 µM), inactives show at the top dose activity change, negative = inhibition, actives largely listed as inhibitors; AID 588453, 2011; recombinant rTrxR1, NADPH fluorescence consumption, selenite substrate; Thioredoxin reductase 1, cytoplasmic (Rattus norvegicus), O89049; also: nearly all actives have a fitted effect of over 65% in size
#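 Rat TrxR1 (90 nM in the dispensed reagent) was pre-reduced with 400 uM NADPH for 5 min at room temperature, then incubated with compound for 15 min. After 400 uM selenite was added, NADPH fluorescence (Ex 340/Em 450 nm) was followed for 8 min.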
# GLS inh: qHTS for Inhibitors of Glutaminase (GLS); Glutaminase kidney isoform, mitochondrial (Homo sapiens), O94925; GLS enzymatic activity, qHTS titration; Potency, µM (doses to about 45.5 µM), for the others: top-dose activity change, negative = inhibition, actives largely listed as inhibitors; 410,000 compounds, 0.21% hits
#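 Glutamate formation by hKGA was monitored fluorometrically using coupled glutamate oxidase, HRP and Amplex Red. Substrate was added as 1 mM L-glutamine solution; incubation was 30 min at RT after an initial read.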
# VDR inh: Inhibitors of the vitamin D receptor (VDR): qHTS; Vitamin D3 receptor (Homo sapiens), P11473; VDR-SRC2-3 peptide fluorescence polarization, 2 h; Potency, µM, for the others: max response, negative = inhibition, hits mostly inhibitors; 400,000 compounds, 0.93% hits; AID 504847, 2011
#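 The screen uses fluorescence polarization to detect compounds that interfere with recruitment of the SRC2-3 coactivator peptide to VDR; plates are read after 2 h at room temperature.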
# TrxR1 substrate: qHTS Assay for Substrates of Mammalian Selenoprotein Thioredoxin Reductase 1 (TrxR1): qHTS. Potency, µM (titrated, usually from 114 µM), without a hit: at the highest dose activity change, negative = substrate turnover. 390,000 compounds, 0.01% hits. purified TrxR1 substrate turnover, NADPH consumption readout; also: nearly all actives have a fitted effect of over 50% in size
#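 Rat TrxR1, dispensed at 90 nM, was prereduced with 400 uM NADPH (final) for 5 min at ~22 deg C, then incubated with compound 15 min before 400 uM selenite. A first-read NADPH fluorescence drop versus no-compound background flagged substrates.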
# * = called active by the depositor; ? = inconclusive; . = no result given; ! = not confirmed by another sample; [ ] = dose if it differs, or a comment. Only some compounds are listed: those with a hit (about 3.8% of all), similar ones and a draw of the others. Calls follow the shape of the dose curve; as a rule, active = well fitted curve in the direction sought with a large enough effect; inconclusive = small, poorly fitted or top-dose-only effect, or another doubt; inactive = no such curve, though single readings can be large; an effect the other way counts as inactive or inconclusive. Unless noted, % is scaled to controls: 0 for no effect and ±100 for the full control effect; potency is read from the fitted curve at half-maximal effect.
SMILES,KAT2A inh,Sfp PPTase inh,rTrxR1 inhibitor,GLS inh,VDR inh,TrxR1 substrate
CCNc1nc(NCC)nc(NC(N)=S)n1,-2.2%,-7.3%,6.9%,2.5%,-6.4%,6.4%[57.1 µM]
COc1cc(C(C)=O)ccc1OCc1cn(CC(=O)c2ccc(O)cc2)nn1,.,.,-12.1%,-6.1%,89.1µM*,3.0%
Cc1ccc(/C=C2\SC(=S)N(c3c(C)n(C)n(-c4ccccc4)c3=O)C2=O)cc1,-8.1%,?,-3.5%,-8.6%,-6.3%,-3.3%
Cn1c(=O)c2cc(NC(=O)NCc3ccc(Cl)cc3Cl)ccc2n1Cc1ccc(F)cc1,.,.,.,2.4%,.,.
O=[N+]([O-])c1ccc2nc(-c3ccccc3)[nH]c2c1,-3.1%,7.5%,-6.9%,6.7%,-6.5%,-12.3%
CCCC(=O)Nc1sc2c(c1C#N)CCCC2,0.8%,13.0%,6.3%[57.1 µM],-3.2%,7.4%,5.3%[57.1 µM]
COc1ccc2c(c1)S/C(=C\C(=O)c1ccncc1)N2C,-13.6%,8.91µM*,-1.6%,11.9%,8.0%,-1.7%
Cc1cc(C)cc(NC(=O)CSc2ccc(-c3ccco3)nn2)c1,27.9%,22.4µM*,-59.1%,-6.7%,-11.7%,9.7%[57.1 µM]
CN(Cc1ccco1)c1nc(-c2cccc(C#N)c2)nc2ccccc12,-4.0%,-27.1%,.,.,44.7µM*,.
Cc1n[nH]c(=S)n(/N=C/c2ccccn2)c1=O,1.5%,50.1µM*,-13.8%,1.8%,-14.0%,0.4%
COc1cc2c(cc1OC)C(C(=O)NC1CC1)C1c3ccccc3CCN1C2=O (configuration not stated),.,.,1.4%,-19.5%,8.1%,-0.5%
O=C(/C=C/c1ccco1)Nc1cccnc1Cl,-0.8%,50.1µM*,15.8µM*,-21.0%,-17.6%,0.6%
CCCCNC(=O)CCCn1c(=O)[nH]c2ccc(Br)cc2c1=O,1.2%,26.7%,-11.5%[57.1 µM],3.0%,-2.5%,-7.7%[57.1 µM]
Nc1nc2ccc(O)cc2s1,-0.2%,5.9%,-7.5%,12.6µM*,1.2%,-2.9%
Cn1nc(-c2ccc(Cl)cc2)nc2c(=O)n(C)c(=O)nc1-2,-4.9%,-19.7%,?,.,?,17.8µM*
COCP(=O)(c1ccccc1)c1ccccc1,-7.3%,9.4%,14.3%,2.0%,-1.2%,-5.6%
COCCCNCCOCCSc1ccc(Cl)cc1,1.2%,50.1µM*,-17.2%,8.8%,-4.3%,-11.0%
S=c1[nH]nc(-c2ccco2)n1-c1ccc(Cl)cc1,0.8%,-14.8%,-9.0%,13.7%,-1.0%,8.3%
O=S(=O)(c1ccccc1)c1nnn2c1nc(NCc1ccc(Cl)cc1)c1sccc12,-8.8%,.,12.4%,-7.5%,7.1%,5.2%
O=C(Oc1ccc(N(C(=O)c2ccncc2)S(=O)(=O)c2cccs2)cc1)c1ccncc1,-2.0%,10.4%,39.8µM*,39.8%,-19.4%,2.8%
CC1=CC(=O)C2C(C)(C)CCC[C@@]2(C)[C@@]1(O)CCc1ccoc1 (some centres not stated),-9.2%,-7.5%,.,.,50.1µM*,.
COc1ccc(N2CCN(Cc3nc4scc(-c5ccccc5)c4c(=O)[nH]3)CC2)cc1,-4.6%,24.4%,-2.1%,15.5%,41.2%,-4.5%
O=C(CN1CCN(C(=O)c2ccco2)CC1)N1CCc2[nH]c3ccccc3c2C1,-12.2%,35.5µM*,?,15.4%,-7.1%,3.6%
Cc1cc(N2C(=O)C=CC2=O)c([N+](=O)[O-])cc1C,20µM*,-98.3%,2.82µM*,5.4%,31.6µM*,9.7%
Cc1ccc([C@H]2N[C@]3(CCCN(Cc4ccco4)C3=O)[C@H]3C(=O)N(C)C(=O)[C@@H]23)cc1,.,.,.,11.2%,.,.
SMILES,KAT2A inh,Sfp PPTase inh,rTrxR1 inhibitor,GLS inh,VDR inh,TrxR1 substrate
N#C/C(=C/c1ccc(-c2ccc(S(N)(=O)=O)cc2)o1)c1nc2ccccc2s1,58.1%,?,89.1µM*,1.7%,-4.2%,-8.5%
CC1CCCCC1NC(=O)COCc1cc(-c2cccs2)on1 (configuration not stated),-6.3%,3.8%,44.7µM*,1.7%,1.7%,4.0%
Oc1ccc(NC(=S)Nc2ccc(F)cc2)cc1,-4.9%,-11.8%,-15.9%,-18.2%,-18.2%,4.7%
Cc1ccc(C(=O)O)cc1NC(=O)C1=CSCCO1,-1.6%,7.5%,21.1%,-10.0%,9.4%,13.6%
C=C1C(=O)O[C@@H]2[C@H]3O[C@]3(C)CCC=C(C)CC[C@@H]12,-3.8%,-11.2%,16.8µM*!,.,35.5µM*!,17.9%[57.1 µM]
Cc1c(C(=O)N(C)C)sc2nc(-c3ccccn3)[nH]c(=O)c12,-6.3%,89.1µM*,11.7%[57.1 µM],19.3%,-10.7%,11.1%[57.1 µM]
CC(=O)[C@@H]1[C@@H](C(=O)c2ccc(C)cc2)[C@]2(C(=O)Nc3ccccc32)[C@H]2C=Cc3cc(F)ccc3N12,-12.3%,3.98µM*,?,3.9%,-8.4%,-18.2%
O=[N+]([O-])c1ccccc1-c1ccc(C(=S)N2CCN(c3ccccc3)CC2)o1,-15.4%,17.8µM*,-10.2%,4.6%,79.4µM*,-4.1%
Cc1ccc(CNC(=O)/C=C/c2ccc(Br)o2)cc1,-7.6%,28.2µM*,?,6.2%,-4.5%,10.1%
Cc1nnc(N/N=C/c2cccc(OCc3ccc(Cl)c(Cl)c3)c2)n1N,-2.7%,70.8µM*,-4.2%,3.4%,?,-18.2%
Cc1ccc(S(=O)(=O)NNc2nnc(C)c(=O)[nH]2)cc1,-1.1%,5.62µM*,2.7%[57.1 µM],12.8%,?,2.0%[57.1 µM]
NC(Cc1ccc(F)cc1)c1csc(Nc2ccc(C(=O)NCCCO)cn2)n1 (configuration not stated),.,.,.,16.9%,.,.
Cc1nnc(N2CCN(C(=O)NCCC(C)C)CC2)c2nn(-c3ccc(Cl)cc3)c(C)c12,-9.3%,.,12.4%[57.1 µM],-6.5%,7.4%,-1.4%[57.1 µM]
CC(Oc1ccc(Cl)cc1)c1ccnc(N)n1 (configuration not stated),-3.9%,-5.9%,36.0%[11.4 µM],3.4%,4.7%,-17.9%[11.4 µM]
CC(C)OCCCNC(=O)c1cc(S(=O)(=O)N2CCc3ccccc32)cn1C,0.794µM*,1.9%,-13.1%[57.1 µM],0.7%,-12.6%,4.2%[57.1 µM]
